Screening results from PubChem BioAssay.
Lamin A splicing = qHTS Assay for Modulators of Lamin A Splicing; HeLa LMNA splicing GFP/RFP minigene ratio, 48 h; Potency, µM (titrated, usually from 46.1 µM), without a hit: at the top dose ratio change, negative = inhibition, usual class: inhibitors; actives 0.01% (n = 200,000); active = well fitted inhibition curve with a large enough effect in the signal ratio, with a control signal flat, not every such curve was filed as active; inconclusive = small, poorly fitted or top-dose-only effect, or effect the other way, or a change in a side signal; the % refers to the signal ratio; also: potency is read from the fitted curve at half-maximal effect; % is scaled to controls: 0 for no effect and ±100 for the full control effect
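Read-out is the ratio of GFP to DsRed2 object intensity, acquired by 488 nm laser-scanning cytometry on HeLa lamin A-EGFP minigene reporter cells. Compound incubation 48 hrs at 37 °C in Opti-MEM with 2% FBS; DMSO 0.5% final.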
Tau FP inhib = qHTS for Inhibitors of Tau Fibril Formation, Fluorescence Polarization. Microtubule-associated protein tau (Homo sapiens), P10636. K18 P301L tau heparin fibrillization, Alexa594 FP, 6 h. Potency, µM (series often up to 57.7 µM), for the others: at the highest dose activity, negative = inhibition, most hits filed as inhibitors. actives 0.39% (n = 280,000). AID 1468, 2008; also: potency is read from the fitted curve at half-maximal effect; % is scaled to controls: 0 for no effect and ±100 for the full control effect; nearly all actives have a fitted effect of over 55% in size
Target sequence (P10636 561-689 P618L limits assumed): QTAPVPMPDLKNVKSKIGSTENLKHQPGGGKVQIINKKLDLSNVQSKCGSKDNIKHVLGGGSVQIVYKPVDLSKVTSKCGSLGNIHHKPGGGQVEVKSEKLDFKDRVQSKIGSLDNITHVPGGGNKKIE
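FP of Alexa 594-tau after heparin (20 uM) induction. Substrate: human K18 P301L, 15 uM unlabeled, 0.24 uM labeled. Buffer 100 mM sodium acetate pH 7. 6 hr, 37 C.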
CBFb-RUNX1 inh = qHTS Assay for Compounds Blocking the Interaction Between CBF-beta and RUNX1 for the Treatment of Acute Myeloid Leukemia; Runt-related transcription factor 1 (Homo sapiens) + Core-binding factor subunit beta …; AlphaScreen CBFb-His/RUNX1-biotin binding, biochemical; Potency, µM (top dose mostly 59.8 µM), inactives show at the top dose activity, negative = inhibition, most hits filed as inhibitors; 230,000 tested, under 10 active; AID 1477, 2009; also: % of control where 0% means no effect
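CBFb-His/RUNX1-biotin, 30 nM each, preincubated 20 min RT; compound 15 min RT; Ni + streptavidin beads 50 ng each, 90 min RT; AlphaScreen read.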
KDM4E inh = qHTS Assay for Inhibitors of Human Jumonji Domain Containing 2E (JMJD2E); actives 1.6% (n = 230,000); Lysine-specific demethylase 4E (Homo sapiens), B2RXH2; JMJD2E catalytic domain, FDH-coupled NADH fluorescence (FDH is formaldehyde dehydrogenase); Potency, µM (highest dose often 57.1 µM), without a hit: top-dose activity change, negative = inhibition, most hits filed as inhibitors; active = well fitted inhibition curve with a large enough effect, not every such curve was filed as active; inconclusive = small, poorly fitted or top-dose-only effect, or another doubt; inactive = no such curve, though single readings can be large or run the other way;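 also: potency is read from the fitted curve at half-maximal effect; 0% = wells with enzyme and -100% = buffer wells without enzyme; nearly all actives have a fitted effect of over 50% in size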
Target sequence (B2RXH2 1-337 limits assumed): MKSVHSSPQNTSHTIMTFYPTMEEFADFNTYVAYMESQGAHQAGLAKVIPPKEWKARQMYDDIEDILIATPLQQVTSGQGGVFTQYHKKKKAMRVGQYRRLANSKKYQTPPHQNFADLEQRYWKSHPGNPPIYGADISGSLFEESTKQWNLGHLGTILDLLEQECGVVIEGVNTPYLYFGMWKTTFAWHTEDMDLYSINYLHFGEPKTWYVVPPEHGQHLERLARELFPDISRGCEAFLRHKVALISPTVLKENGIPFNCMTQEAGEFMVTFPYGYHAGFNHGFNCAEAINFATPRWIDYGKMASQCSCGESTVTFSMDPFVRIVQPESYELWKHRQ
Tau fibril ThT = qHTS for Inhibitors of Tau Fibril Formation, Thioflavin T Binding. Microtubule-associated protein tau (Homo sapiens), P10636. recombinant tau K18 P301L, heparin-induced fibrillization, ThT fluorescence. Potency, µM (highest dose often 57.4 µM), inactives show at the highest dose activity, negative = inhibition, usual class: inhibitors. actives 2.1% (n = 270,000). AID 1460, 2008; also: potency is read from the fitted curve at half-maximal effect; % is scaled to controls: 0 for no effect and ±100 for the full control effect; nearly all actives have a fitted effect of over 55% in size
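Aggregation was driven by heparin (20 uM final) acting on recombinant tau […] bearing P301L in 100 mM sodium acetate pH 7; fibrils were detected with Thioflavin T.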
Tau fluor counter = Counterscreen qHTS for Inhibitors of Tau Fibril Formation, Fluorescence Polarization. actives 0.93% (n = 280,000). AID 1463, 2008. Potency, µM (titrated, usually from 57.7 µM), for inactives: top-dose activity change, negative = decrease. tau K18 P301L Alexa594 fluorescence, heparin fibrillization; also: potency is read from the fitted curve at half-maximal effect; % is scaled to controls: 0 for no effect and ±100 for the full control effect; nearly all actives have a fitted effect of over 55% in size
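Human tau K18 P301L (15 uM unlabeled, 0.24 uM Alexa 594-labeled) in 100 mM sodium acetate pH 7 with 20 uM heparin, 6 hr at 37 C. ThT 30 uM added, 1 hr ambient; Alexa 594 FP and total fluorescence read at 555/632 nm.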
* hit, by the source's call; ? = inconclusive; . = no result shown; [ ] = remark or other dose. A selection: hits, their analogues and other compounds. The true share with any hit is near 3.2%. Unless noted, calls follow the shape of the dose curve; as a rule, active = well fitted curve in the direction sought with a large enough effect; inconclusive = small, poorly fitted or top-dose-only effect, or another doubt; inactive = no such curve, though single readings can be large; an effect the other way counts as inactive or inconclusive.

SMILES	Lamin A splicing	Tau FP inhib	CBFb-RUNX1 inh	KDM4E inh	Tau fibril ThT	Tau fluor counter
Cc1cc(/C=C2\SC(=S)NC2=O)c(C)n1C	12.2%	2.5%	-22.0%	1.9%	?	-20.4%
COc1ccc(-c2n[nH]c(C)c2-c2cc(OC)ccc2O)cc1	-14.9%	-7.9%	-1.1%	-10.3%	-9.9%	-18.5%
O=C(CSc1nc(-c2ccc(F)cc2)[nH]c1-c1ccccc1)Nc1ccccc1	.	?	.	.	5.9%	?
Cc1ccc(CS(=O)(=O)c2ncc(Cl)c(C(=O)Nc3nc4ccc(C)cc4s3)n2)cc1	.	-17.4%	.	.	22.4µM*	?
O=C(CCOc1ccccc1)N(Cc1cccnc1)c1nc2c(F)cccc2s1	?	0.6%	.	.	-10.8%	-11.4%
CC(C)C(C(=O)O)N1C(=O)/C(=C/C=C/c2ccco2)SC1=S (centres undefined)	?	25.1µM*	?	?	12.6µM*	?
COc1ccc(CNC(=O)CN2N=C(c3ccccc3)CCC2=O)c(OC)c1	9.5%[46 µM]	-0.9%	.	.	-7.3%	-16.4%
CCN1C(=O)/C(=C2/C(=O)N3c4c(cc(OC(C)=O)cc42)C(C)=CC3(C)C)SC1=S	?	22.5%	0.8%	13.5%	?	?
COC(=O)c1cn(CC(=O)N2C(C)CCCC2C)c2ccccc12 (centres undefined)	-15.4%	-2.2%	5.5%	3.6%	-4.3%	-4.9%
Cc1sc2ccc3sccc3c2[n+]1C	-8.3%[46 µM]	?	1.5%	14.1µM*	25.1µM*	-24.4%
O=[N+]([O-])c1cc(/C=N/N/C(=N/c2ccccn2)c2ccccn2)ccc1O	?	-10.7%	-15.3%	17.8µM*	?	-12.9%
Clc1ccc(-c2noc3ncnc(NCCCN4CCN(c5ccccc5)CC4)c23)cc1	3.6%[46 µM]	-8.3%	.	.	-13.7%	-29.3%
Cc1cc(C)cc(Oc2cc(NC(=O)c3cn(C)nc3C)cc([N+](=O)[O-])c2)c1	22.7%	?	-0.2%	-9.7%	5.2%	2.51µM*[quencher]
O=C1Nc2ccc(Br)cc2C12NNc1ccccc1O2 (centres undefined)	?	15.2%	-18.5%	-1.3%	8.91µM*	7.08µM*[quencher]
CCc1cc([N+](=O)[O-])cc(CC)c1N	7.7%	-2.7%	-2.1%	9.6%	-14.6%	-10.5%
Cc1nnc(N/N=C/c2cccc(OCc3ccc(Cl)c(Cl)c3)c2)n1N	?	-12.9%	-14.2%	?	12.6µM*	25.1µM*[quencher]
COc1ccc(CNC(=O)c2sc3nc4n(c(=O)c3c2C)CCCC4)cc1	-7.0%[46 µM]	6.6%	.	.	-12.4%	-4.9%
CC(Oc1ccc(Cl)cc1)C(=O)NNC(=S)NC(=O)c1ccco1 (centres undefined)	?	-14.6%	-27.1%	20µM*	?	-18.9%
S=C(Nc1ccc(Cl)cc1)c1nc2ccccc2[nH]1	?	14.1%	?	?	?	-15.6%
NCCCC[C@H](NC(=O)[C@H](CS)NC(=O)[C@@H](N)Cc1cnc[nH]1)C(=O)N[C@@H](Cc1ccccc1)C(=O)N[C@@H](Cc1c[nH]c2ccccc12)C(=O)N[C@@H](Cc1c[nH]c2ccccc12)C(=O)O	.	.	10.2%	.	.	.
CC(=O)Nc1ccc(Nc2cc(C(C)C)nc3c(-c4ccccc4)c(C)nn23)cc1	.	?	-11.7%	?	?	12.6µM*[quencher]
CC(=O)Nc1ccc(S(=O)(=O)N2CCN(c3cc(C)nc4ccccc34)CC2)cc1	-1.9%	-5.1%	6.6%	2.7%	5.1%	1.1%
Cc1cccc(N=Nc2c(C)nn(-c3ccccc3)c2N)c1C	?	7.6%	?	-2.6%	7.08µM*	?
COc1ccc(/C=N/NC(=O)CSc2ccccc2)cc1OC	-6.0%	-2.4%	9.1%	-7.1%	-12.6%	-1.7%
CC[n+]1c(/C=C/C=C/N(C(C)=O)c2ccccc2)sc2ccccc21	-3.6%[0.0737 µM]	?	-13.1%	-17.9%	11.2µM*	8.91µM*[fluorescent]
